In PubChem BioAssay AID652057 (Broad Institute, 2013):
The whole screen tested about 1,400 compounds, of which about 1,000 (71%) were called active. No rule for the calls is given here. The set was probably picked from earlier hits. Not all results are given here. Measured potencies and affinities stand elsewhere.

test: blockers of HIV-1 envelope-mediated cell-cell fusion – cherry-pick, dose response (AID 652057); conditions: HeLa-JRFL Env/CEM21 cell fusion, luciferase; series mostly up to 35 µM

Activity change, negative = inhibition, inactive:
CCc1ccc(C(=O)CN2C(=O)NC(C)(c3ccc(C)cc3)C2=O)cc1 (stereo not given), C=CC[n+]1c(-c2ccc(OC)c(OC)c2)csc1NNC(=O)Nc1ccccc1, CC(=O)c1ccc([C@H]2C[C@@]34CN(C(=O)OC(C)(C)C)S(=O)(=O)[C@H]3C[C@H]2O4)cc1, CO[C@@H]1CN(C)C(=O)c2cc(NS(=O)(=O)c3ccc(C)cc3)ccc2OC[C@H](C)N(C(=O)NC(C)C)C[C@@H]1C, O=C(C[C@@H]1C[C@H]2c3cc(NC(=O)C4CCC4)ccc3O[C@H]2[C@H](CO)O1)NCC(F)(F)F, COc1ccc(N2CCN(C(=O)C3CCC(Cn4c(=S)[nH]c5ccccc5c4=O)CC3)CC2)cc1 (stereo not given), C[C@@H]1CN([C@H](C)CO)S(=O)(=O)c2ccc(C#Cc3cccc(F)c3)cc2O[C@@H]1CN(C)C(=O)CN1CCOCC1, Cc1[nH]c2ccccc2c1/C=N\NC(=O)c1ccccc1Cl, CCn1c(/C=C/N(C)c2ccccc2)[n+](CC)c2ccc(Cl)cc21, O=C(C[C@H]1C[C@H]2c3cc(NC(=O)C4CCC4)ccc3O[C@H]2[C@H](CO)O1)NCc1ccc2c(c1)OCO2, Cc1nc2ccccc2c2oc(C(=O)NCc3ccc4c(c3)OCO4)cc12, O=C(Nc1cc2c3c(c1)CC(=O)N3CCC2)c1ccc(Cl)cc1, COC(=O)[C@]12CCCCC=C1N(Cc1ccco1)C(=O)[C@H](CC(=O)NCCc1ccccc1OC)C2, Cc1nn(C)c(Cl)c1NC(=O)OCc1ccc(Cl)cc1Cl, COc1ccc(CCNC(=O)COC(=O)c2cccn2C)cc1, O=C(Nc1cccn(Cc2c(Cl)cccc2Cl)c1=O)c1ccc(Cl)cc1, COc1ccccc1S(=O)(=O)Cc1ccc(C(=O)N2CCN(c3cccc(Cl)c3)CC2)o1, O=C(c1ccccc1F)N1CCN(Cc2cccc(Cl)c2)CC1, COC(=O)[C@H](Cc1ccccc1)NC(=O)Cn1cnc(C(=O)Nc2ccc(C)c(C)c2)n1, CNC[C@H]1Oc2c(NC(=O)Nc3ccc4c(c3)OCO4)cccc2C(=O)N([C@H](C)CO)C[C@@H]1C, Cn1c(CN2CCCCC2)nc2cc(NC(=O)c3ccc(Cl)cc3)ccc21, Cc1ccc(NC(=O)c2ccc(OCC3CCCO3)cc2)cc1Cl (stereo not given), O=C(COc1ccc(-n2cnnn2)cc1)Nc1ccc(F)c(F)c1, O=C(Cc1ccc(Cl)cc1Cl)Nc1ccncc1, CCOc1ccc(-c2cc(CCCC(=O)Nc3cccc(OC)c3)no2)cc1, C[C@@H]1CN([C@@H](C)CO)C(=O)c2cc(NS(=O)(=O)c3ccccc3)ccc2O[C@H]1CN(C)Cc1ccc(Oc2ccccc2)cc1, Cc1onc(-c2ccccc2)c1C(=O)Nc1ccc(Br)cc1Cl, Cc1onc(-c2ccccc2)c1C(=O)NC(=S)NNC(=O)c1ccc(O)cc1, O=C(C[C@@H]1C[C@@H]2c3cc(NC(=O)C4CCC4)ccc3O[C@@H]2[C@@H](CO)O1)NCC(F)(F)F, Cc1ccc(S(=O)(=O)N(C)c2ccc(C(=O)N3CCN(Cc4ccc5c(c4)OCO5)CC3)cc2)cc1, c1ccc2c(c1)OCC(CNc1ncnc3nc[nH]c13)O2 (stereo not given), Cc1nc2sc(C(c3ccco3)N3CCC(Cc4ccccc4)CC3)c(O)n2n1 (stereo not given), N#Cc1c(NCc2ccccc2)ccnc1NCc1cccnc1, Cc1cc(C)c(CN2CCN(C(=O)Cn3cnc4c(NCc5ccccc5)ncnc43)CC2)c(C)c1, C[C@@H]1CN([C@@H](C)CO)C(=O)c2cc(C3=CCCC3)cnc2O[C@@H]1CN(C)Cc1ccc(C(=O)O)cc1, C[C@H]1CN([C@@H](C)CO)C(=O)c2cccc(NC(=O)Nc3ccc(C(F)(F)F)cc3)c2O[C@H]1CN(C)S(=O)(=O)c1ccccc1, Cc1cc(C(=O)NC2CCCc3c2cnn3-c2ccc(C(C)(C)C)cc2)nn1C (stereo not given), c1coc(CNc2c3c(nc4ccccc24)CCC3)c1, C[C@H](CO)N1C[C@H](C)[C@@H](CN(C)S(=O)(=O)c2ccc(F)cc2)Oc2ccc(NS(=O)(=O)c3cn(C)cn3)cc2CC1=O, O=C(c1cc(COc2cccc(C(F)(F)F)c2)on1)N1CCC(c2ccncc2)CC1, CCC(=O)N(C)C(c1ccccc1Cl)c1nnnn1-c1c(C)cccc1C (stereo not given), O=C(c1ccc(S(=O)(=O)Nc2ccc(F)cc2)cc1)N1CCN(C(=O)c2ccco2)CC1, Cc1cc(C)nc(/N=C(\N)Nc2ccc(CC(=O)OC(C)C)cc2)n1, O=C(Nc1ccc(CN2CCOCC2)cc1)c1ccc(-c2cccc(Cl)c2)o1, C#CCn1c(=O)c2c(ncn2C)n(C)c1=O, CCNC(=O)C[C@@H]1CC[C@@H]2[C@@H](COc3ccc(NC(=O)Cc4cccs4)cc3C(=O)N2C)O1, Cc1nn(C)cc1NC(=O)C[C@H]1CC[C@@H]2[C@@H](COc3ccc(NC(=O)C4CCC4)cc3C(=O)N2C)O1, CCNC(=O)C[C@H]1CC[C@@H]2[C@@H](COc3ccc(NC(=O)Cc4cccs4)cc3C(=O)N2C)O1, CN1C(=O)c2cc(NC(=O)NC3CCCC3)ccc2OC[C@@H]2O[C@H](CC(=O)NC3CCC3)CC[C@@H]21, CCNC(=O)Nc1ccc2c(c1)C(=O)N(C)[C@@H]1CC[C@@H](CC(=O)NCC3CCCCC3)O[C@@H]1CO2, COCC(=O)Nc1ccc2c(c1)C(=O)N(C)[C@H]1CC[C@H](CC(=O)NC3CCCC3)O[C@H]1CO2, COc1ccc(OC)c(NC(=O)COc2ccc3c(c2)CCC3)c1, Cc1ccc(S(=O)(=O)N(C)C[C@@H]2Oc3ccc(NS(=O)(=O)c4ccc(Cl)cc4)cc3C(=O)N([C@@H](C)CO)C[C@H]2C)cc1, Cc1ccc(S(=O)(=O)Nc2ccc3c(c2)C(=O)N([C@H](C)CO)C[C@@H](C)[C@H](CN(C)S(=O)(=O)c2ccc(F)cc2)O3)cc1, CCNC1CCC(Nc2ccnc3cc(Cl)ccc23)CC1 (stereo not given)
